Test results reported in PubChem BioAssay (EPA / NIEHS).
Several values for one entry are separate records, joined by “and”; a condition that tells them apart may be missing. Equal values may be shown once. Results filed as inconclusive are left out. A structure can be active in one record and inactive in another. Activity calls are given as the source filed them. Rule for the calls, unless noted: active = hit-call score of the fitted dose curve at least 0.9, where 1 is the maximum; inactive = score below 0.9.

Key:
[1] = target: human RAR-related Orphan Receptor gamma (RORg), RORC (gene 6097) (UniProt P51449); assay: ATG_RORg_TRANS: Attagene TRANS-FACTORIAL HepG2 Assay for human RAR-related Orphan Receptor gamma (RORg) (AID 2283011; active = hit-call score of the fitted dose curve at least 0.9, where 1 is the maximum)
Sequence of human RAR-related Orphan Receptor gamma (RORg), RORC (gene 6097) (P51449 whole entry, looked up, the tested form may be a part): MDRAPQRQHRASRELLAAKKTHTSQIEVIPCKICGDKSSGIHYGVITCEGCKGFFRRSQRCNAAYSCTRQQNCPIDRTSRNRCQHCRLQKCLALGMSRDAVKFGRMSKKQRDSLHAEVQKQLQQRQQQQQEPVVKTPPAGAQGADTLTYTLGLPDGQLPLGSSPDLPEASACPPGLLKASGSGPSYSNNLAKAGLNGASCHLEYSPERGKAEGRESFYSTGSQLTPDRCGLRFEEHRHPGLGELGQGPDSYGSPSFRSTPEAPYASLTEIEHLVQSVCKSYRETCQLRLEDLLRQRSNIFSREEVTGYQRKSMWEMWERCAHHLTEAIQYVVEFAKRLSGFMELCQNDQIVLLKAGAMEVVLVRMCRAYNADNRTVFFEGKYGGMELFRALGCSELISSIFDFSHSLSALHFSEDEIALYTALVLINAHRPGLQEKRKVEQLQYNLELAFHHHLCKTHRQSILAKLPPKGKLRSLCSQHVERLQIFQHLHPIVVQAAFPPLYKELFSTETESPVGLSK
Summary of the method: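 Chimeric RORg-Gal4 transactivation in transfected HepG2; 24 h exposure; RT-PCR/capillary electrophoresis readout of reporter mRNA, DMSO baseline.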

[2] = target: human Thyroid Receptor alpha (THRa1), THRA (gene 7067) (UniProt P10827); assay: ATG_THRa1_TRANS: Attagene TRANS-FACTORIAL HepG2 Assay for human Thyroid Receptor alpha (THRa1) (AID 2283014; active = hit-call score of the fitted dose curve at least 0.9, where 1 is the maximum)
Sequence of human Thyroid Receptor alpha (THRa1), THRA (gene 7067) (P10827 whole entry, looked up, the tested form may be a part): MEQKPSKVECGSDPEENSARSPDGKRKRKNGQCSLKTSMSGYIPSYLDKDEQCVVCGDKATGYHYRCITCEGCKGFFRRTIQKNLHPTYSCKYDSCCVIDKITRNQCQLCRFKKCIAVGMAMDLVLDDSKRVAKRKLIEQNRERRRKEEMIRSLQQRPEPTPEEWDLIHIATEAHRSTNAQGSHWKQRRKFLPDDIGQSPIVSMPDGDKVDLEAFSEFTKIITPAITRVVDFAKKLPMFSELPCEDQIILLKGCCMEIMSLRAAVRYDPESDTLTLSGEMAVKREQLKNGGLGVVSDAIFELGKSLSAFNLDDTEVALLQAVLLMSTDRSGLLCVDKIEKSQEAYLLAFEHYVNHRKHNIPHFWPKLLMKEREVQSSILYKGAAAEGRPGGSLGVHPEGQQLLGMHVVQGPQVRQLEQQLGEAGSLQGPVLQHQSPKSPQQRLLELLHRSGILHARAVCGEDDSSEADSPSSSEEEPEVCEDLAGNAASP
Summary of the method: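 Measured here is mRNA from a GAL4-UAS reporter in transfected HepG2 cells carrying a Gal4-fused receptor, 24 h post-dose. DMSO served as negative control and baseline.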

[3] = read-out: E-selectin (Homo sapiens) (UniProt P16581); assay: BSK_3C_Eselectin: BioMAP Diversity Plus: 3C Assay for Eselectin Biomarker Activity (AID 2283015); details: primary human endothelial cells (HUVEC); actives raise or lower the signal
Summary of the method: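 Endpoint derived by bidirectional fitting against DMSO vehicle; signal is ELISA-detected E-selectin from primary HUVEC at 24 h post-dosing, with parallel SRB staining (0.1% SRB, 560 nm) flagging cytotoxicity.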

[4] = read-out: Interleukin-1 alpha (IL1a), IL1A (gene 3552); assay: BSK_BE3C_IL1a: BioMAP Diversity Plus: BE3C Assay for Interleukin-1 alpha (IL1a) Biomarker Activity (AID 2283016); details: primary human bronchial epithelial cells; actives raise or lower the signal
Summary of the method: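 Signal from IL-1a ELISA, taken 24 h after chemical dosing of human bronchial epithelial cells, is compared with DMSO as baseline using bidirectional curve fitting.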

[5] = read-out: Monocyte Chemoattractant Protein-1 (MCP1), CCL2 (gene 6347); assay: BSK_3C_MCP1: BioMAP Diversity Plus: 3C Assay for Monocyte Chemoattractant Protein-1 (MCP1) Biomarker Activity (AID 2283017); details: primary human endothelial cells (HUVEC); actives raise or lower the signal
Summary of the method: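 Using human vascular primary endothelium, researchers measured MCP-1 by ELISA 24 h after treatment, with DMSO serving as negative control for bidirectional fitting.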

[6] = read-out: Monocyte Chemoattractant Protein-1 (MCP1), CCL2 (gene 6347); assay: BSK_4H_MCP1: BioMAP Diversity Plus: 4H Assay for Monocyte Chemoattractant Protein-1 (MCP1) Biomarker Activity (AID 2283018); details: primary human endothelial cells (HUVEC); actives raise or lower the signal
Summary of the method: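 Endothelial cells from umbilical vein were treated with test chemical, then after 24 h MCP-1 levels were quantified by ELISA; endpoint values came from bidirectional fitting with DMSO as baseline of activity.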

[7] = read-out: Human Leukocyte Antigen - DR isotype (HLADR), HLA-DRA (gene 3122); assay: BSK_3C_HLADR: BioMAP Diversity Plus: 3C Assay for Human Leukocyte Antigen - DR isotype (HLADR) Biomarker Activity (AID 2283019); details: primary human endothelial cells (HUVEC); actives raise or lower the signal
Summary of the method: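 Compound added to primary HUVEC cultures, 24 h incubation, then HLA-DR determined by ELISA; endpoint derived by bidirectional fitting relative to DMSO negative control.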

[8] = read-out: Interleukin-8 (IL8), CXCL8 (gene 3576); assay: BSK_3C_IL8: BioMAP Diversity Plus: 3C Assay for Interleukin-8 (IL8) Biomarker Activity (AID 2283020); details: primary human endothelial cells (HUVEC); actives raise or lower the signal
Summary of the method: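 Endothelial primary cells of human umbilical vein origin are dosed with chemical; after 24 h the IL-8 biomarker is measured by ELISA, and concentration–response is fitted in both directions versus DMSO.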

[9] = read-out: Monokine induced gamma interferon (MIG), CXCL9 (gene 4283); assay: BSK_3C_MIG: BioMAP Diversity Plus: 3C Assay for Monokine induced gamma interferon (MIG) Biomarker Activity (AID 2283021); details: primary human endothelial cells (HUVEC); actives raise or lower the signal;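 for AC50: MIG protein level measured by immunoassay in the treated endothelial cultures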
Summary of the method: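 Endothelial primary cells (human umbilical vein) are dosed with test chemical in the 3C system. MIG levels are measured by ELISA at 24 h and fitted in both directions relative to DMSO.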

[10] = BSK_3C_SRB: Viability Assessment in the BioMAP Diversity Plus: 3C Assay (AID 2283023); details: primary human endothelial cells (HUVEC);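 note: fitted both ways against DMSO so a hit may be signal rise or drop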
Summary of the method: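 Overt cytotoxicity is gauged in parallel confluent HUVEC cultures by SRB total-protein staining at the time of biomarker measurement, 24 h after dosing. Gain or loss of signal is fitted versus DMSO.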

[11] = read-out: Matrix Metallopeptidase 1 (MMP1), MMP1 (gene 4312); assay: BSK_BE3C_MMP1: BioMAP Diversity Plus: BE3C Assay for Matrix Metallopeptidase 1 (MMP1) Biomarker Activity (AID 2283024); details: primary human bronchial epithelial cells; actives raise or lower the signal
Summary of the method: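 MMP1 signal, measured by ELISA after a 24 h chemical exposure of human primary bronchial epithelial cells, is analysed with bidirectional fitting using DMSO as negative control.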

[12] = BSK_3C_Vis: BioMAP Diversity Plus: 3C Assay for Morphology Visualization (AID 2283025); details: primary human endothelial cells (HUVEC);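 note: fitted both ways so gain or loss versus DMSO counts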
Summary of the method: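 Morphology read by light microscopy serves as a background control for the multiplexed 3C assay in human umbilical vein endothelial cells, taken 24 h after dosing, with DMSO as the negative control and bidirectional curve fitting.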

[13] = read-out: Pselectin, SELP (gene 6403); assay: BSK_4H_Pselectin: BioMAP Diversity Plus: 4H Assay for Pselectin Biomarker Activity (AID 2283026); details: primary human endothelial cells (HUVEC); actives raise or lower the signal
Summary of the method: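 Endothelial primary cells (human umbilical vein) are dosed, incubated 24 h, and assayed for surface P-selectin by ELISA; responses in either direction are fitted relative to the DMSO negative control.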

[14] = BSK_4H_SRB: Viability Assessment in the BioMAP Diversity Plus: 4H Assay (AID 2283027); details: primary human endothelial cells (HUVEC);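 note: cells exposed to compound for 24 h before staining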;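 for AC50: curves fitted both ways versus DMSO so AC50 may be loss or gain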
Summary of the method: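 Cytotoxicity readout: sulforhodamine B (0.1%) staining of total protein after 10% TCA fixation, measured at 560 nm in human umbilical vein endothelium at 24 h. DMSO set the baseline; fitting was bidirectional.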

[15] = BSK_BE3C_SRB: Viability Assessment in the BioMAP Diversity Plus: BE3C Assay (AID 2283028); details: primary human bronchial epithelial cells;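 for AC50: fitted both ways so AC50 may mark signal gain or loss versus DMSO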
Summary of the method: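 SRB total-protein staining (0.1%, after TCA fixation) of chemically dosed human bronchial epithelial primary cells at 24 h; DMSO serves as the negative control for bidirectional curve fitting.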

[16] = read-out: Urokinase-type plasminogen activator receptor (uPAR), PLAUR (gene 5329); assay: BSK_4H_uPAR: BioMAP Diversity Plus: 4H Assay for Urokinase-type plasminogen activator receptor (uPAR) Biomarker Activity (AID 2283030); details: primary human endothelial cells (HUVEC); actives raise or lower the signal
Summary of the method: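 Endpoint derived via bidirectional curve fitting against DMSO baseline; readout was ELISA detection of uPAR on umbilical vein endothelial cells at 24 h post-treatment, with SRB-stained parallel cultures assessing cytotoxicity.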

[17] = target: Retinoic acid receptor RXR-alpha (Homo sapiens) (UniProt P19793); assay: ATG_RXRa_TRANS: Attagene TRANS-FACTORIAL HepG2 Assay for human Retinoid X Receptor alpha (RXRa) (AID 2283012; active = hit-call score of the fitted dose curve at least 0.9, where 1 is the maximum)
Sequence of Retinoic acid receptor RXR-alpha (Homo sapiens) (P19793 whole entry, looked up, the tested form may be a part): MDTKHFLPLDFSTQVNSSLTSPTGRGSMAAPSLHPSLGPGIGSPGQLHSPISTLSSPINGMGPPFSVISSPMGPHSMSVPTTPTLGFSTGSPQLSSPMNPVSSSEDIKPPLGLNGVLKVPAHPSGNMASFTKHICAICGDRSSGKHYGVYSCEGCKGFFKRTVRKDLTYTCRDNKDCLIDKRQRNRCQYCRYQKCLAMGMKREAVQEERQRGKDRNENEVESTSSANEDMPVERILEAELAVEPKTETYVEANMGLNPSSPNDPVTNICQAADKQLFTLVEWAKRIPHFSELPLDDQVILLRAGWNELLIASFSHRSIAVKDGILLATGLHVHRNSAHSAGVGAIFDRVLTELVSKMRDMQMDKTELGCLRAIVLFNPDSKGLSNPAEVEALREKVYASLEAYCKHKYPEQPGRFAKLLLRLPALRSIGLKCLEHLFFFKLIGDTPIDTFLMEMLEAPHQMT
Summary of the method: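 Measures exogenous chimeric NR-GAL4 activity in transfected HepG2 liver cells after 24 h of dosing. Induced reporter mRNA was detected by RT-PCR with capillary electrophoresis, and gain of signal was analysed against DMSO.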

[18] = target: human Retinoid X Receptor beta (RXRb), RXRB (gene 6257) (UniProt P28702); assay: ATG_RXRb_TRANS: Attagene TRANS-FACTORIAL HepG2 Assay for human Retinoid X Receptor beta (RXRb) (AID 2283013; active = hit-call score of the fitted dose curve at least 0.9, where 1 is the maximum)
Sequence of human Retinoid X Receptor beta (RXRb), RXRB (gene 6257) (P28702 whole entry, looked up, the tested form may be a part): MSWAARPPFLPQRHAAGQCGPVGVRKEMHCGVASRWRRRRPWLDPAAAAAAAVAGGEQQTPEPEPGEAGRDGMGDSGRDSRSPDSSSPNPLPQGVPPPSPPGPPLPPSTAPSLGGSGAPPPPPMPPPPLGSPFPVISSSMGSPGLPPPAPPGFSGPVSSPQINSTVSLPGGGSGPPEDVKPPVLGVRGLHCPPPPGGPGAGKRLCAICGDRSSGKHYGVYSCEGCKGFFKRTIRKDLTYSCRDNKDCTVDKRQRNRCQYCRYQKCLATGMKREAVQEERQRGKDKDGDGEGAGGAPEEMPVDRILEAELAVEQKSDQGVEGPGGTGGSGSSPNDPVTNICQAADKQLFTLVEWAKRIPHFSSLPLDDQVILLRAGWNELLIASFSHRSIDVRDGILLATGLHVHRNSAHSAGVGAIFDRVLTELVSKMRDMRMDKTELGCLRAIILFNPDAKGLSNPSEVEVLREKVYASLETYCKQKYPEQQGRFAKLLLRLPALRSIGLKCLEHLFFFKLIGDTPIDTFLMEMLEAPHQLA
Summary of the method: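 Chimeric receptor-Gal4 activity was assessed in transiently transfected human HepG2 cells after 24 h exposure. Transcripts from GAL4-UAS reporters were quantified by fluorescent RT-PCR and capillary electrophoresis, with DMSO as negative control and baseline.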

[19] = target: human Vitamin D Receptor (VDR), VDR (gene 7421) (UniProt P11473); assay: ATG_VDR_TRANS: Attagene TRANS-FACTORIAL HepG2 Assay for human Vitamin D Receptor (VDR) (AID 2283022; active = hit-call score of the fitted dose curve at least 0.9, where 1 is the maximum)
Sequence of human Vitamin D Receptor (VDR), VDR (gene 7421) (P11473 whole entry, looked up): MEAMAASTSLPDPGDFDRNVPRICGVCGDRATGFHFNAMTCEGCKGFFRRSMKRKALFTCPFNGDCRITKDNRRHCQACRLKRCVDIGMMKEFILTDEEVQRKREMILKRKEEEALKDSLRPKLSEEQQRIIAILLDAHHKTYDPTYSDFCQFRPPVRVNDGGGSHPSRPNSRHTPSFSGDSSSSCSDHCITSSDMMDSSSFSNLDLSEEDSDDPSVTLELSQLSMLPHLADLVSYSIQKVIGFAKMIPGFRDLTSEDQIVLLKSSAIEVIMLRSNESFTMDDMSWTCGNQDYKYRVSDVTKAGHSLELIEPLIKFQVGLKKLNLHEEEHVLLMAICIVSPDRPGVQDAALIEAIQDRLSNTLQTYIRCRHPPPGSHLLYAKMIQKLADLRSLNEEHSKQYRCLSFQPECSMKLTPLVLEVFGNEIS
Summary of the method: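 Multiplexed TRANS reporter in HepG2; 24 h treatment; reporter mRNA by RT-PCR plus capillary electrophoresis; upregulation scored relative to DMSO.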

[20] = read-out: Thrombomodulin, THBD (gene 7056); assay: BSK_3C_Thrombomodulin: BioMAP Diversity Plus: 3C Assay for Thrombomodulin Biomarker Activity (AID 2283029); details: primary human endothelial cells (HUVEC); actives raise or lower the signal
Summary of the method: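 Endothelial cells from umbilical vein are dosed with test chemical and incubated 24 h. Thrombomodulin is then quantified by ELISA, with DMSO serving as negative control and activity baseline.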

Measured: AC50

Sequence of E-selectin (Homo sapiens) (P16581 whole entry, looked up): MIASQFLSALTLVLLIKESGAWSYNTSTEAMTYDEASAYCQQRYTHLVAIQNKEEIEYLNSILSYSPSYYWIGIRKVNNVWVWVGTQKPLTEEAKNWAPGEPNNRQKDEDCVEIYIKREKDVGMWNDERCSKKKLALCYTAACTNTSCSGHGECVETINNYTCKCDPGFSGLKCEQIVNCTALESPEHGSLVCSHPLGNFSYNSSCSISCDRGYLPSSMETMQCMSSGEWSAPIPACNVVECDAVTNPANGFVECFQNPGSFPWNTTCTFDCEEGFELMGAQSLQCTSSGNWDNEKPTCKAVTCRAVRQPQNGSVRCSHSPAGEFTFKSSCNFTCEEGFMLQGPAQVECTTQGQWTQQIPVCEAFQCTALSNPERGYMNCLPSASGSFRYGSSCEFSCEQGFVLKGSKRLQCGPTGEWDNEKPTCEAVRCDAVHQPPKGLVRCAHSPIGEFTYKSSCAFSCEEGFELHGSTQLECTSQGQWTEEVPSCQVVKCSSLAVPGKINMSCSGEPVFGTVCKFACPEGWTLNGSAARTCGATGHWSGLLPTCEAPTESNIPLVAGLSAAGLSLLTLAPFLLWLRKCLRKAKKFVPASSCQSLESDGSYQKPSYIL

CCc1nn(C)c(C(=O)NCc2ccc(C(C)(C)C)cc2)c1Cl
active: [2] 0.157 µM | [3] 20 µM | [4] 20 µM | [5] 28.4 µM | [6] 20 µM | [7] 17.3 µM | [8] 20 µM | [9] 34 µM | [10] 25.3 µM | [12] 37.2 µM | [13] 26.9 µM | [14] 33.7 µM | [15] 30.2 µM | [16] 33 µM
inactive: [1] | [11]

CO/C=C(/C(=O)OC)c1ccccc1Oc1cc(Oc2ccccc2C#N)ncn1
inactive: [17] | [18] | [2] | [4] | [6] | [9] | [19] | [11] | [12] | [13] | [14] | [15] | [16]
active: [2] 12.2 µM | [5] 29 µM [middle of 4 runs] | [6] 21.1 µM | [7] 19.6 µM [middle of 4 runs] | [9] 38.1 µM and 33.2 µM and 32.7 µM | [10] 20 µM [middle of 4 runs] | [12] 39.6 µM and 42 µM | [13] 31.7 µM and 21.1 µM | [14] 26.7 µM and 16.4 µM and 24.2 µM | [16] 30.4 µM and 30.6 µM and 30.8 µM

COC(=O)c1ccccc1C(=O)OC
not listed: [1] | [2] | [17] | [18] | [20]
inactive: all other assays above

C=CCC1=C(C)[C@@H](OC(=O)[C@@H]2[C@@H](C=C(C)C)C2(C)C)CC1=O
inactive: [17] | [4] | [9] | [19] | [11] | [20] | [16]
active: [3] 31.2 µM | [5] 32 µM | [6] 23.4 µM | [7] 34.4 µM | [8] 35.4 µM | [10] 25.8 µM | [12] 13.7 µM | [13] 31.6 µM | [14] 30.2 µM | [15] 18.8 µM

COc1nc(NC(C)C)nc(NC(C)C)n1
not listed: [18] | [20]
inactive: all other assays above

CC1=C(C(=O)Nc2ccccc2)SCCO1
active: [7] 10.6 µM
not listed: [1] | [17] | [20]
inactive: all other assays above

CC(Oc1ccc(Cl)cc1Cl)C(=O)O (centres undefined)
not listed: [1] | [2] | [19] | [20]
inactive: all other assays above

CCCCNC(=O)n1c(NC(=O)OC)nc2ccccc21
active: [5] 10 µM | [7] 13.7 µM | [10] 8.93 µM | [12] 9.8 µM | [14] 14 µM | [16] 9.62 µM
not listed: [1] | [2] | [20]
inactive: all other assays above
